High-throughput results deposited in PubChem BioAssay by National Center for Advancing Translational Sciences (NCATS).
This is a sample that favours compounds with a hit; in the whole collection about 3.1% have one here.
ALOX12 inhib: 12-hLO (ALOX12) enzyme inhibition. P18054. purified 12-hLO, xylenol orange hydroperoxide absorbance. Potency, µM (titrated, usually from 57.1 µM), inactives show at the highest dose activity change, negative = inhibition, hits mostly inhibitors. 150,000 tested, 0.12% active. AID 1452; further: potency means the concentration at half of the fitted maximal effect; nearly all actives have a fitted effect of over 55% in size
Target sequence (P18054 whole entry, looked up): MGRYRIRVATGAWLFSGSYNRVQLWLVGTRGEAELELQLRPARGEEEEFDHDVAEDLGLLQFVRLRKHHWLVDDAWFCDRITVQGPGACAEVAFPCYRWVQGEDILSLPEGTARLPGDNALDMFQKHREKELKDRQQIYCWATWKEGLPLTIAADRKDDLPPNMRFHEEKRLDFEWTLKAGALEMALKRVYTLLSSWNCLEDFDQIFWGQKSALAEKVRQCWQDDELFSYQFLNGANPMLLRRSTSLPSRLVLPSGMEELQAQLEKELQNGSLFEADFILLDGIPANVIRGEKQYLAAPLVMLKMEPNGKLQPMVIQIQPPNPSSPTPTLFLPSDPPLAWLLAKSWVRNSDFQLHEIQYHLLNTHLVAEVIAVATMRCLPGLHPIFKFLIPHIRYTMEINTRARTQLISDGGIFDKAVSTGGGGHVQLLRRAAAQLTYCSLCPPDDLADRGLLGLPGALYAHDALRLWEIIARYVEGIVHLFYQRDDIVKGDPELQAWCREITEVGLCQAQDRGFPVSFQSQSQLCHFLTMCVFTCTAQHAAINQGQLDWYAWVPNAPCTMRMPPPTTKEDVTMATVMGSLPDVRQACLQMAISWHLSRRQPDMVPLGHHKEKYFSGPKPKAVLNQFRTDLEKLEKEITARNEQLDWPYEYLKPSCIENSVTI
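Lipoxygenase turnover measured by absorbance at 573 and 405 nm after Fe-XO development. Human 12hLO 150 nM, arachidonate 40 uM, pH 7.0 Hepes buffer with detergent; 15 min compound preincubation, 30 min reaction.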
PNC inhibitor: perinucleolar compartment assembly inhibition; 140,000 tested, 3.1% active; PC3M PTB-GFP, PNC prevalence imaging, 16 h; hits give low values; activity change (PNC), negative = inhibition, % at 10 µM;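 active means readout at or below -70, meaning at least 70% loss of cells showing the perinucleolar compartment, a nuclear body marking cancer cells; inconclusive means readout between -30 and a set limit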;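 further: plate controls were DMSO wells for no effect and camptothecin positive control wells for full effect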
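Compounds are pinned in duplicate onto adhered PC3M cells stably expressing GFP-tagged PTB and incubated 16 h at 37 C. Cells are then fixed, nuclei stained with Hoechst, and PNC-positive cells counted.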
ALOX15B inhib: 15-hLO-2 (ALOX15B) enzyme inhibition. 110,000 tested, 0.56% active. purified 15hLO-2, xylenol orange hydroperoxide absorbance. AID 881. Potency, µM (highest dose often 57.1 µM), for inactives: top-dose activity change, negative = inhibition, usual class: inhibitors; further: potency means the concentration at half of the fitted maximal effect; nearly all actives have a fitted effect of over 60% in size
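Enzyme 50 nM, AA 45 uM, 25 mM Hepes pH 7.5 + 0.01% Triton X-100; cpd preinc 15 min RT, rxn 90 min RT; stop/detect with 200 uM XO + 300 uM Fe(II) in 50 mM H2SO4, 30 min; A573/A405.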
Numbers without * were called inactive; ? = inconclusive; . = no result shown; [ ] = remark or other dose. Unless noted, the call rests on the fitted dose curve; in most records, active means well fitted curve in the direction sought with a large enough effect; inconclusive means small, poorly fitted or top-dose-only effect, or another doubt; inactive means no such curve, though single readings can be large; an effect the other way counts as inactive or inconclusive. Unless noted, on the % scale 0 is the no-effect control and ±100 the full control effect.

SMILES | ALOX12 inhib | PNC inhibitor | ALOX15B inhib
CCN(CC)C(=O)c1ccc(N2C(=O)C3CC=C(Cl)CC3C2=O)cc1 (stereo unspecified) | -3.4% | -85.6* | 1.3%
CC(=O)NC(Cc1ccc(N(CCCl)CCCl)cc1)C(=O)O (stereo unspecified) | -2.6% | 212.5 | .
c1cncc([C@H]2CCCCN2)c1 | -3.4% | . | -1.7%
O=C(Cc1ccccc1)N1CCN(Cc2ccccn2)CC1 | -4.6% | -84.0* | .
O=C(NC1(C(F)(F)F)Oc2ccccc2O1)N1CCC2(CC1)OCCO2 | -9.1% | -118.9* | .
O=C(NC1(C(F)(F)F)Oc2ccc(Cl)cc2O1)N1CCC2(CC1)OCCO2 (stereo unspecified) | ? | 9.5 | 7.94µM*
C=C(C)[C@H]1Cc2c(ccc3c2O[C@H]2COc4cc(OC)c(OC)cc4[C@@H]2C3=O)O1 | -6.3% | . | -5.1%
Cc1cc[c]([Sb]2[O][C@H]([C@H](O)[C@H](O)C(=O)O)[C@@H](CO)[O]2)cc1 | -3.8%[11.4 µM] | . | -14.3%[11.4 µM]
Nc1ccccc1O.O.O=C(O)[C@H]1[O][Sb][O][C@H]1C(=O)O | -4.6%[11.4 µM] | . | -22.0%[11.4 µM]
CC12CC(c3ccccc3O1)C(C(=O)OCc1ccccc1)C(=O)N2 (stereo unspecified) | -1.3% | -118.9* | .
Ic1ccccc1CN[C@@H]1C2CCN(CC2)[C@H]1C(c1ccccc1)c1ccccc1 | -3.3% | . | 35.8%
[N-]=[N+]=[N-] | 0.4% | . | -7.1%
C[C@@H]1[C@H]2C=C[C@@H]1[C@@H](c1c3ccc(=O)c(O)c-3oc3c(O)c(O)ccc13)[C@@H]2C(=O)O | -22.6%[11.4 µM] | . | ?
C=CCN1C[C@@H](C)N([C@H](c2ccc(C(=O)N(CC)CC)cc2)c2cccc(OC)c2)C[C@H]1C | -3.2% | . | 17.2%
CCOC(=O)c1c(C)c(P(=S)(N2CCOCC2)N2CCOCC2)n(C)c1C | -2.8% | -120.7* | 11.6%
O=C1NC(c2cccnc2)Nc2sc3c(c21)CCCC3 (stereo unspecified) | 9.6% | -100.0* | .
S=P(C1CCCCC1)(C1CCCCC1)[C@H](c1cccnc1)N1CCCC1 | 1.4%[11.4 µM] | . | -1.4%[11.4 µM]
N[C@H](Cc1ccccc1)c1nn[nH]n1 | 0.2%[11.4 µM] | . | 1.4%[11.4 µM]
O=C(O)c1cc[c]([Hg][S]c2ncnc3nc[nH]c23)cc1 | ? | . | 2.51µM*
C=CCN(c1ccc(C(=O)N(CC)CC)cc1)S(C)(=O)=O | -1.3% | -23.2 | .
O=C1CN=C(c2ccccc2)c2ccccc2N1Cc1ccc(C(F)(F)F)cc1 | 1.4% | -15.4 | 1.1%
CC[C@@H]1[C@@H]2Cc3ccc(O)cc3[C@@]1(CC)CCN2C | 1.1%[11.4 µM] | . | -3.4%[11.4 µM]
Cc1cc(C)cc(OP(=O)(Oc2cc(C)cc(C)c2)Oc2cc(C)cc(C)c2)c1 | -1.7% | . | 4.5%
CC[C@H](CO)NC(=O)[C@@H]1C=C2c3cccc4c3c(cn4C)C[C@@H]2N(C)C1 | -5.1% | . | -7.9%
COc1ccc(C(=O)O[C@H]2CC[C@@]3(C)[C@H]4CC[C@H]5[C@]3(C[C@]3(O)[C@H]6CN7C[C@H](C)CC[C@H]7[C@](C)(O)[C@]6(O)[C@H](O)C[C@]53O)O[C@]24O)cc1OC | 4.7%[11.4 µM] | . | -0.9%[11.4 µM]
SMILES | ALOX12 inhib | PNC inhibitor | ALOX15B inhib
CCOC(=O)C(NC(C)=O)C(OC(C)=O)c1cccc(N(CCCl)CCCl)c1 (stereo unspecified) | 0.5% | -118.9* | .
CC12CN3CC(C)(CN(C1)C3c1cccnc1)C2=O (stereo unspecified) | 0.5% | -2.6 | -1.3%
C[C@@H]1Cc2cc3c(cc2C(c2ccc(N)cc2)=NN1)OCO3 | -1.8% | . | 14.1%
CN(C)NC(=O)CCC(=O)O | -1.7% | . | -5.1%
COC1=CC(=O)OC(CCc2ccccc2)C1 (stereo unspecified) | -7.1% | . | -9.9%
CSC([N-]/N=C/c1cccc(C)n1)=[S]=[Cu].CS[C@H]([S-])[N-]/N=C/c1cccc(C)n1 | ? | . | 3.16µM*
O=C(Cc1ccccc1)N1CCN(Cc2c[nH]c3ccccc23)CC1 | -12.5% | -23.2 | -1.0%
N[C@H](Cn1ccc(=O)[nH]c1=O)C(=O)O | -6.3% | . | 3.2%
O=C1CN=C(c2ccccc2)c2cc(Br)ccc2N1Cc1cc(=O)n2ccccc2n1 | -2.2% | -87.7* | .
C/C(=N/OC(=O)N(C)C)c1ncc(C(F)(F)F)cc1N1CCOCC1 | -6.3% | -84.4* | 17.4%
CCOC(=O)[C@@H]1[C@@H]2c3ccccc3-c3ccccc3[C@H]2C[C@H]1O | -4.6%[11.4 µM] | . | -0.5%[11.4 µM]
C[C@H](N)c1cccc(Cl)c1Cl | -2.8% | . | 13.5%
O=C(O)C[O][Sb][O]CC(=O)O | 7.1%[11.4 µM] | . | -6.0%[11.4 µM]
CC1(C)Cc2c(sc3c2C(=O)NC(c2cccnc2)N3)CO1 (stereo unspecified) | -2.9% | -101.5* | 1.8%[2.29 µM]
NC[C@H](O)c1cc(O)c(O)cc1F | 2.5% | . | -6.4%
CN1CCN(c2ccc([N+](=O)[O-])c3[nH]o[n+](=O)c23)CC1 | 1.3%[11.4 µM] | . | -4.0%[11.4 µM]
COc1cccc(NC(=O)N2CCC3(CC2)OCCO3)c1 | -2.9% | 96.9 | .
CC/C(=N\N1CCCCCC1)c1c(O)n(-c2ccccc2C)c(=O)[nH]c1=O | 0.1% | -94.8* | .
C[C@H]1O[C@@H](O[C@H]2[C@@H](O)C[C@H](O[C@H]3[C@@H](O)C[C@H](O[C@H]4CC[C@@]5(C)[C@H](CC[C@@H]6[C@@H]5CC[C@]5(C)[C@@H](C7=CC(=O)OC7)CC[C@]65O)C4)O[C@@H]3C)O[C@@H]2C)C[C@H](O)[C@@H]1O | -1.4% | -81.7* | .
CCC(=NCCN1CCOCC1)c1c(O)n(-c2ccccc2C)c(=O)[nH]c1=O | 0.0% | -14.8 | -11.1%
CC1O[C@@H](OC2CC(O)[C@@]3(CO)C4C(O)C[C@@]5(C)C(C6=CC(=O)OC6)CC[C@]5(O)C4CC[C@]3(O)C2)C(O)C(O)C1O (stereo partly specified) | -2.9% | . | 2.9%
c1ccc2c([C@@H]3CCN(CCN4CCOCC4)C3)c[nH]c2c1 | 3.7%[11.4 µM] | . | -4.5%[11.4 µM]
O=c1c2ccccc2nc(CSc2ncnc3nc[nH]c23)n1-c1ccccc1 | -6.9% | 14.9 | 5.7%
C/C=C(\C)C(=O)O[C@@H]1C(C)=C2[C@H]([C@@H]1OC(=O)CCCCCCC)[C@@](C)(OC(C)=O)C[C@@H](OC(=O)CCC)[C@@]1(O)[C@H]2OC(=O)[C@]1(C)O | -29.6% | . | 14.2%
O=C(CCCOc1ccc(Cl)cc1Cl)N1CCC2(CC1)OCCO2 | -6.3% | 28.1 | -16.9%
CCCCn1c(C)c(C(=O)OCC)c2c(CN3CCOCC3)c(O)ccc21 | -1.3% | -19.4 | -8.6%
CC1OC(O[C@@H]2C(O)CC(O[C@@H]3C(O)C[C@@H](OC4CC[C@]5(C)[C@H](CC[C@H]6[C@@H]5CC[C@]5(C)C(C7=CC(=O)OC7)C(O)C[C@@]65O)C4)OC3C)OC2C)CC(O)C1O (stereo partly specified) | -0.7% | . | -5.7%
CC(=O)C1C(=O)NC23CCCCC2C1c1ccccc1O3 (stereo unspecified) | -7.6% | 24.1 | -2.3%
CO[C@@H]1CC=C2CCN3CCC4=C(CC(=O)OC4)[C@]23C1 | -5.2% | . | -4.6%
C[C@@H]1O[C@@H](O[C@H]2C[C@@H](O)[C@]3(CO)[C@H]4[C@H](O)C[C@]5(C)[C@@H](C6=CC(=O)OC6)CC[C@]5(O)[C@@H]4CC[C@]3(O)C2)[C@H](O)[C@H](O)[C@H]1O | 3.2% | -114.6* | .
